Results on 4 compounds are retold here after PubChem BioAssay.

Assay [1] is described as follows: optical density shifts of acrAB sulA E. coli – strain DRC41, OD650, 48 h, E. coli filamentation inducer project, primary screen (AID 1152).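 Also: E. coli MC1000 strain DRC41 lacking acrAB efflux pump and sulA.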 Particulars: higher = more signal, called active from +8 up or from −8 down.
Assay [2] in a line: probe aLefty1 binding on compound microarray – biochemical, small-molecule microarray, 635/667 nm fluorescence, primary screen (AID 1153).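 Also: score merges spot fluorescence with signal-to-noise ratio from the scanned slide images.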 Particulars: higher = more signal.
Assay [3] in a line: plasmodial surface anion channel blockers, osmotic lysis – cell-based, P. falciparum Indochina, OD700, 1 h, primary screen (AID 1154). Particulars: P. falciparum Indochina infected RBC osmotic lysis, higher = more signal, called active from +8 up or from −8 down.
The nature of assay [4]: plasmodial surface anion channel blockers, osmotic lysis – cell-based, P. falciparum Indochina, OD700, 2 h, primary screen (AID 1155).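 Also: lysis reports solute entry through the parasite surface anion channel PSAC.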 Particulars: P. falciparum Indochina infected erythrocytes, higher = more signal, called active from +8 up or from −8 down.
Assay [5] can be described thus: changes in parasitized red cell lysis, either direction – P. falciparum Indochina, OD700, 3 h, PSAC antagonist project, primary screen (AID 1156). Particulars: P. falciparum-infected erythrocytes, osmotic lysis, higher = more signal, called active from +8 up or from −8 down.
The nature of assay [6]: plasmodial surface anion channel blockers, osmotic lysis – cell-based, P. falciparum Indochina, OD700, 18 h, primary screen (AID 1157). Particulars: P. falciparum Indochina infected erythrocytes, osmotic lysis OD700, 18 h; higher = more signal, called active from +8 up or from −8 down.
A short description of assay [7]: S6 kinase pathway phospho-S6 level changes – cell-based, A549, cytoblot, luminescence, serum-stimulated, primary screen (AID 1158).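 Also: serum-stimulated A549 lung adenocarcinoma cells; signal is phosphorylated S6 detected by cytoblot immunostaining with HRP secondary.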 Particulars: 5 h, higher = more signal.
Assay [8] concerns the target NADPH oxidase 2 (Homo sapiens) (UniProt P04839). Briefly: compounds shifting NOX2 Amplex Red fluorescence – cell-based, HEK293-NOX2, PMA-stimulated, NOX inhibitor project, primary screen (AID 1159). Also: test concentration not given here. Particulars: 45 min, higher = more signal, called active from +8 up or from −8 down.
Assay [9] has as its target NADPH oxidase 4 (Homo sapiens) (UniProt Q9NPH5). Description: compounds shifting NOX4 Amplex Red fluorescence – cell-based, HEK293-NOX4, tetracycline-induced, NOX inhibitor project, primary screen (AID 1160). Particulars: HEK293-NOX4, Amplex Red H2O2 fluorescence, 45 min; higher = more signal, called active from +8 up or from −8 down.
In assay [10] the target is NADPH oxidase 5 (Homo sapiens) (UniProt Q96PH1). Briefly: compounds shifting NOX5 Amplex Red fluorescence – cell-based, HEK293-NOX5, NOX inhibitor project, primary screen (AID 1161). Particulars: HEK293-NOX5, ionomycin, 45 min, higher = more signal.
The nature of assay [11]: compound effects on lung adenocarcinoma cell viability – A549, calcein-AM fluorescence, 48 h, basal, profiling panel (AID 1162). Also: test concentration not given here. Particulars: higher = more signal.
Assay [12] in a line: compound effects on differentiated 3T3-L1 adipocyte viability – cell-based, 3T3-L1 adipocytes, calcein-AM fluorescence, 48 h, basal, profiling panel (AID 1163). Also: test concentration not given here. Particulars: 3T3-L1 adipocytes viability, higher = more signal.
Assay [13] can be described thus: compound effects on hepatocellular carcinoma cell viability – HepG2, calcein-AM fluorescence, 48 h, basal, profiling panel (AID 1164). Also: test concentration not given here. Particulars: higher = more signal.
The nature of assay [14]: compound effects on multiple myeloma cell viability – MM1S, calcein-AM fluorescence, 48 h, basal, profiling panel (AID 1165).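 Also: viability of MM1S multiple myeloma cells under basal unstimulated conditions; test concentration not given here.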 Particulars: higher = more signal.
The nature of assay [15]: calcein-AM signal in unstimulated myeloma cells – cell-based, calcein-AM fluorescence, 48 h, PK04 Diversity Set, profiling panel (AID 1166).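 Also: cells grown under basal conditions without added stimulus; test concentration not given here.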 Particulars: RPMI8226 myeloma viability, higher = more signal.
Assay [16] can be described thus: JC-1 mitochondrial signal, unstimulated HepG2 cells – cell-based, JC-1 fluorescence, 24 h, 100 nL compound, profiling panel (AID 1167). Also: test concentration not given here. Particulars: HepG2 mitochondrial potential, higher = more signal.
Assay [17] can be described thus: JC-1 mitochondrial signal, unstimulated adipocytes – cell-based, JC-1 fluorescence, 3T3-L1 adipocytes, 24 h, 100 nL compound, profiling panel (AID 1168). Also: test concentration not given here. Particulars: JC-1 mitochondrial fluorescence, higher = more signal, called active from +8 up or from −8 down.
Assay [18] can be described thus: JC-1 mitochondrial signal, unstimulated myeloma cells – cell-based, JC-1 fluorescence, RPMI8226, 24 h, 100 nL compound, profiling panel (AID 1169). Also: test concentration not given here. Particulars: JC-1 mitochondrial potential fluorescence, higher = more signal.
The nature of assay [19]: JC-1 mitochondrial signal, unstimulated MM1S myeloma – cell-based, JC-1 fluorescence, 24 h, 100 nL compound, profiling panel (AID 1170). Also: test concentration not given here. Particulars: MM1S mitochondrial potential, higher = more signal.
Assay [20] is described as follows: resazurin metabolic signal in A549 cells – cell-based, resazurin fluorescence, 24 h, PK04 Diversity Set, profiling panel (AID 1171). Also: test concentration not given here. Particulars: A549 viability, higher = more signal, called active from +8 up or from −8 down.

Activity calls are given as the source filed them.

Chain of NADPH oxidase 2 (Homo sapiens) (P04839 whole entry, looked up): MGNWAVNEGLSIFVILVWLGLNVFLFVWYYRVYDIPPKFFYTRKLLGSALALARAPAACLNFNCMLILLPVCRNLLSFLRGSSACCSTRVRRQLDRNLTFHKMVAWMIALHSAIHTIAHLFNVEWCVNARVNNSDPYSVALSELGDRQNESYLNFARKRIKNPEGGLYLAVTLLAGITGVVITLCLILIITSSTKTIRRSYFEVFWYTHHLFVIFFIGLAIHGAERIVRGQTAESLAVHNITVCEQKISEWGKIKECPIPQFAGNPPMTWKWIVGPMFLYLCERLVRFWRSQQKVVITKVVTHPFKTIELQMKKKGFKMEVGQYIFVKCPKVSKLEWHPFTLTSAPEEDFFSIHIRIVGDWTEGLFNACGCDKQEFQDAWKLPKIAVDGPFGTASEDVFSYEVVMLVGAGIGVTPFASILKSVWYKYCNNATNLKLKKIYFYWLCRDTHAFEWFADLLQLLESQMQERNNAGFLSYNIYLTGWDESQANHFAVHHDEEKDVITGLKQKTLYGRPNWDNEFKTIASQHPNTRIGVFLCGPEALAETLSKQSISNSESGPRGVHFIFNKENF
Chain of NADPH oxidase 5 (Homo sapiens) (Q96PH1 whole entry, looked up): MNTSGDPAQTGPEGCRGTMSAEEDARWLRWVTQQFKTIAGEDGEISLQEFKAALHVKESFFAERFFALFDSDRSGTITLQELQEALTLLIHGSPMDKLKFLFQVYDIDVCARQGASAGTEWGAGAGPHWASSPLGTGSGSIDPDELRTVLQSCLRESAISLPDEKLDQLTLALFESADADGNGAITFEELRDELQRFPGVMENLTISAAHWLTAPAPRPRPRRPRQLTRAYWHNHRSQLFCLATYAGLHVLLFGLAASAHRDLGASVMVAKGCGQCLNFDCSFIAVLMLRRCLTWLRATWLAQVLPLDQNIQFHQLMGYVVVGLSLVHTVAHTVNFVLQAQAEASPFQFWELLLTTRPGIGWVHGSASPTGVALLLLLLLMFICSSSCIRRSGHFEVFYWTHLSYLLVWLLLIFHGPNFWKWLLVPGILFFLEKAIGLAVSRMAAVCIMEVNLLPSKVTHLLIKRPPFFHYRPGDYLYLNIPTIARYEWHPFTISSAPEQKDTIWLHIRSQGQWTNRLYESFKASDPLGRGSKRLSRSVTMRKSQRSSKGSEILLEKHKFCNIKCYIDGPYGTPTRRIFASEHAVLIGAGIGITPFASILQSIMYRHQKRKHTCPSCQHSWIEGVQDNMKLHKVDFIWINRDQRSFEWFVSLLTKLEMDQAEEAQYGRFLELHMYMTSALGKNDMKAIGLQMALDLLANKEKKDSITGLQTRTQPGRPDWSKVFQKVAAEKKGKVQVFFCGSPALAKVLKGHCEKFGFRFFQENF
Chain of NADPH oxidase 4 (Homo sapiens) (Q9NPH5 whole entry, looked up): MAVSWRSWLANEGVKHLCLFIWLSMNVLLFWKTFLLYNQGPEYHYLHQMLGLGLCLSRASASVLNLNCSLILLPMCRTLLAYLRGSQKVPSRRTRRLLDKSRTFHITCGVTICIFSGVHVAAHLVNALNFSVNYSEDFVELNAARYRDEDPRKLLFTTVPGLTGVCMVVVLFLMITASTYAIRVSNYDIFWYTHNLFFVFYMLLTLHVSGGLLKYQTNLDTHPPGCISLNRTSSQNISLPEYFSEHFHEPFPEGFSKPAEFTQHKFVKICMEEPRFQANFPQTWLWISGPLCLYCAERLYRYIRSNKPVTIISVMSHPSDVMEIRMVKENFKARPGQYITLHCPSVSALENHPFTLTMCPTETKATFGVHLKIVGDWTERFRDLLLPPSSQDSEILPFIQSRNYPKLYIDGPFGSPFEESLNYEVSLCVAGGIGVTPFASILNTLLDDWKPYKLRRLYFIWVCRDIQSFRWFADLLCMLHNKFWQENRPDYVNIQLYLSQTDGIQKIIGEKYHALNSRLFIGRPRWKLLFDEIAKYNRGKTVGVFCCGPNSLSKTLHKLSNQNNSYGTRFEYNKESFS

As for `C[C@]1(C(=O)O)c2ccccc2C(=O)N(Cc2ccc(OC(F)(F)F)cc2)[C@H]1c1ccc(CO)cc1`, the z-score was 0.026 (inactive) in [1]; 3.93 (inactive) in [3]; 0.789 (inactive) in assay [4]; 0.503 (inactive) in [5]; 0.18 (inactive) in assay [6]; -0.115 in assay [7]. Moreover, the z-score in assay [8] was 0.948 (inactive); in assay [9], 0.41 (inactive); in [10], -0.52; in assay [11], 0.0055; in assay [12], 0.755; in assay [13], -0.167. Moreover, the z-score in assay [14] is -0.24; in assay [15], -1.48; in [16] it was 0.248; in assay [17], -1.18 (inactive); in assay [18] it was -0.0611; in assay [19], 0.057. For the same compound, the z-score in assay [20] is 0.244 (inactive). This compound also showed a composite z-score in assay [2] of 0.227.

For `CN1C(=O)C2C=CC(C(O)c3ccc(I)cc3)N(Nc3ccccc3)C2C1=O` (stereo not given), the z-score in assay [1] was -1.97 (inactive); in [3], 1.9 (inactive); in [4], 1.27 (inactive); in assay [5], 1.04 (inactive); in [6] it was 1.12 (inactive); in assay [7] it was -0.919. For the same compound, the z-score is -0.874 (inactive) in [8]; -5.01 (inactive) in assay [9]; -4.14 in [10]; -0.596 in assay [11]; -0.0039 in assay [12]; -0.268 in [13]. The z-score was -0.521 in assay [14]; -0.0284 in [15]; -1.07 in assay [16]; -1.09 (inactive) in assay [17]; -0.177 in [18]; 0.0807 in assay [19]. Besides, the z-score in [20] was -0.962 (inactive). The compound also returned a composite z-score in [2] of 0.195.

With `CC(C)[C@H]1NC(=O)[C@@]23C(=O)N[C@@H](Cc4ccccc4)C2[C@H](C)[C@@]2(C)O[C@H]2C3/C=C/CCC/C=C/CNC(=O)[C@H](Cc2ccccc2)NC1=O` (stereo not given in full), the z-score in assay [1] is -0.246 (inactive); in [3], 1.18 (inactive); in assay [4], 0.581 (inactive); in [5], 0.81 (inactive); in assay [6], 0.182 (inactive); in [7] it was 0.352. Further, the z-score in [8] is 1.46 (inactive); in [9], 0.525 (inactive); in assay [10], 0.896; in [11], -0.315; in assay [12] it was 0.532; in assay [13], 0.304. In addition, the z-score in [14] was -0.837; in assay [15], -1.6; in assay [16], 1.18; in assay [17], -0.499 (inactive); in [18], -0.157; in assay [19], 1.84. In addition, the z-score in assay [20] is -1.25 (inactive). In addition, in assay [2], the composite z-score came to 0.0582.

Regarding `CCOC(=O)C1=C[C@@H](C(C)(C)C)N(S(=O)(=O)c2ccc(C)cc2)[C@H]1c1ccc(C)cc1`, the z-score in [1] is -1.92 (inactive); in assay [3], 0.302 (inactive); in assay [4], 0.54 (inactive); in assay [5] it was 0.0464 (inactive); in assay [6], -0.0532 (inactive); in assay [7] it was -0.53. Further, the z-score was -0.875 (inactive) in assay [8]; -0.25 (inactive) in assay [9]; 0.251 in [10]; -0.681 in assay [11]; 0.226 in assay [12]; -1.73 in assay [13]. In addition, the z-score in assay [14] is -1.01; in [15], -1.1; in [16], 6.67; in assay [17] it was -0.251 (inactive); in [18], -0.901; in [19], 0.933. Also, the z-score in [20] is 0.51 (inactive). In assay [2], this compound displayed a composite z-score of 0.121.
